# Results from the supplement of paper PMC6411743.
# ± gives the standard deviation of the averaged measurements. The full data set covers some 6,500 targets. This sample favours those with the largest changes.
# Compound: Nc1ncnc2c1ncn2[C@@H]1O[C@H](COP(=O)(O)OP(=O)(O)OP(=O)(O)O)[C@@H](O)[C@H]1O [adenosine triphosphate]
# Experiment: NP40-soluble protein abundance relative to vehicle (solubility fold change) (ratio); higher = more soluble protein in presence of ATP
# Procedure, shortened: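 Across three independent experiments, values are fold changes against the detergent-processed vehicle for each replicate, based on vsn-normalised intensities. The samples were Jurkat crude lysate treated with eight concentrations (0.1 to 10 mM) for 10 min at room temperature and then 3 min at 37 °C. Lysate was solubilised with 0.8% NP40 and benzonase, ultracentrifuged, and the supernatant analysed by TMT-labelled LC-MS/MS.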
# Chain of UniProt Q9HAN9 (Q9HAN9 whole entry): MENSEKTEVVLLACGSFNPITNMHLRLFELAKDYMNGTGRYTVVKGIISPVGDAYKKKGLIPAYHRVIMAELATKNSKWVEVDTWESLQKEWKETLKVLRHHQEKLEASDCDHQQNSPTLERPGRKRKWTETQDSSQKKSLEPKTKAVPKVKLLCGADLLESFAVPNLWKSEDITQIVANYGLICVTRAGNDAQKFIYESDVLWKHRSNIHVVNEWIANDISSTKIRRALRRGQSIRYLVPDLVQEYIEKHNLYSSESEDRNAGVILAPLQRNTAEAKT
# Chain of UniProt Q9NYK6 (Q9NYK6 whole entry): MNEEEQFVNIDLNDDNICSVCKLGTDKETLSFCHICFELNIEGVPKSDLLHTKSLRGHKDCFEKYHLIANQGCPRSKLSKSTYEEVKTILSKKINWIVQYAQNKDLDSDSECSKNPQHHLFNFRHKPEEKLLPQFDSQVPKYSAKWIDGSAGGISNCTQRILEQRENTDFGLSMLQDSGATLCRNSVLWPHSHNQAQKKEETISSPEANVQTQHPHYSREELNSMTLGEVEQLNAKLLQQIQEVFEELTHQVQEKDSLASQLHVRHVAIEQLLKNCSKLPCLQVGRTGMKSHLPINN
# Chain of UniProt Q96JM3 (Q96JM3 whole entry): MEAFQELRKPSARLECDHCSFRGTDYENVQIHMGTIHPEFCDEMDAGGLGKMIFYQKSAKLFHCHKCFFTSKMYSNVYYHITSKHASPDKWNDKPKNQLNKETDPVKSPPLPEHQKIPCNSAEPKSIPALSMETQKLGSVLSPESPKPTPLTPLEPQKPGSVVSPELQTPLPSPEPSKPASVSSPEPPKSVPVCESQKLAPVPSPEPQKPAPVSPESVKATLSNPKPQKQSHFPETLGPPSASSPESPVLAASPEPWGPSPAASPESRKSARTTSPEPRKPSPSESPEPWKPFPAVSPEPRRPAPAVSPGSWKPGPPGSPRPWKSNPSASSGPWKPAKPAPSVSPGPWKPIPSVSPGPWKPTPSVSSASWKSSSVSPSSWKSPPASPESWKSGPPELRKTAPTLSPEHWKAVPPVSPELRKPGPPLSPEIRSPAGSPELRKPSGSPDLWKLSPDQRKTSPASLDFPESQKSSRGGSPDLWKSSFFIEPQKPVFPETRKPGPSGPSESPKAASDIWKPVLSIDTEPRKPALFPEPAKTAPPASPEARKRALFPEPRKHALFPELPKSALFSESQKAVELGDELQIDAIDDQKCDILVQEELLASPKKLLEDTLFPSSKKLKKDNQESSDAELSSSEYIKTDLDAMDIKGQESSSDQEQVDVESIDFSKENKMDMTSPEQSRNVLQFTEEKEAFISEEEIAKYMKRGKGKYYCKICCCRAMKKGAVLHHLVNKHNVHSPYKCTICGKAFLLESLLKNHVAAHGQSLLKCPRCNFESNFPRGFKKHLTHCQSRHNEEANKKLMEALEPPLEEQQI
# Chain of UniProt Q96JB5 (Q96JB5 whole entry): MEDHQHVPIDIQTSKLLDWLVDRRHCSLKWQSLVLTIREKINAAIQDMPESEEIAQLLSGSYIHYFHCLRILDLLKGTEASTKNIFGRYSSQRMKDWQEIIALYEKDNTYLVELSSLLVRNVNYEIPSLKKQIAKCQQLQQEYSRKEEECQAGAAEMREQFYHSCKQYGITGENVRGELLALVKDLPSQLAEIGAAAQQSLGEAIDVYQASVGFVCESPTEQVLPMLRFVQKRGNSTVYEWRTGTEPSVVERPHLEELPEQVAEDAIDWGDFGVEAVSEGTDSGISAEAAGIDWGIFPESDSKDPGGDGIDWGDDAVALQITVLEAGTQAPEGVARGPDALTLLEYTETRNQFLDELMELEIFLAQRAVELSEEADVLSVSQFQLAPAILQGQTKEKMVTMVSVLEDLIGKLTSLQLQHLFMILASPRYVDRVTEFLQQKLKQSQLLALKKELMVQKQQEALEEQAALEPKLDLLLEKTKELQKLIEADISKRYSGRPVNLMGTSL
# Chain of UniProt Q9H9H4 (Q9H9H4 whole entry): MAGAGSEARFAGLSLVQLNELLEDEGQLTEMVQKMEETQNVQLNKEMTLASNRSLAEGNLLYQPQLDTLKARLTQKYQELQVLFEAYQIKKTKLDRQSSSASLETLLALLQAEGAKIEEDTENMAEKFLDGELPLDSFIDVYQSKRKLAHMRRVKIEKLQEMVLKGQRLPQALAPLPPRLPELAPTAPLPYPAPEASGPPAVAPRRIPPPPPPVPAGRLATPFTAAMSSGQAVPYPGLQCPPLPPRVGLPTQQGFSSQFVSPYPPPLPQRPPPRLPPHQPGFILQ
# Chain of UniProt Q96QF0 (Q96QF0 whole entry): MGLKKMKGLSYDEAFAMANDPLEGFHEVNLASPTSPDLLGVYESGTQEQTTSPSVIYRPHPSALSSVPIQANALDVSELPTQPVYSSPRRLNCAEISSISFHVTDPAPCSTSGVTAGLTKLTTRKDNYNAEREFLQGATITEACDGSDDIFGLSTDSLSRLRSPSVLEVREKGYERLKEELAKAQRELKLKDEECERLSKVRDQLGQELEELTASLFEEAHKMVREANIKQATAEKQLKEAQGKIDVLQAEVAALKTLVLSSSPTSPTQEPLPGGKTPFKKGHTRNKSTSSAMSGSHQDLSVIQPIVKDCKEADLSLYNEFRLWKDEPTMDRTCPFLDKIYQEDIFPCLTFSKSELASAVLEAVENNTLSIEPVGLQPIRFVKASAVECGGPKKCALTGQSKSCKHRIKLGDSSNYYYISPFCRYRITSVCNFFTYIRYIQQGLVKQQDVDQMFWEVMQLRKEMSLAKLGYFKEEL
# Chain of UniProt Q9P2K8 (Q9P2K8 whole entry): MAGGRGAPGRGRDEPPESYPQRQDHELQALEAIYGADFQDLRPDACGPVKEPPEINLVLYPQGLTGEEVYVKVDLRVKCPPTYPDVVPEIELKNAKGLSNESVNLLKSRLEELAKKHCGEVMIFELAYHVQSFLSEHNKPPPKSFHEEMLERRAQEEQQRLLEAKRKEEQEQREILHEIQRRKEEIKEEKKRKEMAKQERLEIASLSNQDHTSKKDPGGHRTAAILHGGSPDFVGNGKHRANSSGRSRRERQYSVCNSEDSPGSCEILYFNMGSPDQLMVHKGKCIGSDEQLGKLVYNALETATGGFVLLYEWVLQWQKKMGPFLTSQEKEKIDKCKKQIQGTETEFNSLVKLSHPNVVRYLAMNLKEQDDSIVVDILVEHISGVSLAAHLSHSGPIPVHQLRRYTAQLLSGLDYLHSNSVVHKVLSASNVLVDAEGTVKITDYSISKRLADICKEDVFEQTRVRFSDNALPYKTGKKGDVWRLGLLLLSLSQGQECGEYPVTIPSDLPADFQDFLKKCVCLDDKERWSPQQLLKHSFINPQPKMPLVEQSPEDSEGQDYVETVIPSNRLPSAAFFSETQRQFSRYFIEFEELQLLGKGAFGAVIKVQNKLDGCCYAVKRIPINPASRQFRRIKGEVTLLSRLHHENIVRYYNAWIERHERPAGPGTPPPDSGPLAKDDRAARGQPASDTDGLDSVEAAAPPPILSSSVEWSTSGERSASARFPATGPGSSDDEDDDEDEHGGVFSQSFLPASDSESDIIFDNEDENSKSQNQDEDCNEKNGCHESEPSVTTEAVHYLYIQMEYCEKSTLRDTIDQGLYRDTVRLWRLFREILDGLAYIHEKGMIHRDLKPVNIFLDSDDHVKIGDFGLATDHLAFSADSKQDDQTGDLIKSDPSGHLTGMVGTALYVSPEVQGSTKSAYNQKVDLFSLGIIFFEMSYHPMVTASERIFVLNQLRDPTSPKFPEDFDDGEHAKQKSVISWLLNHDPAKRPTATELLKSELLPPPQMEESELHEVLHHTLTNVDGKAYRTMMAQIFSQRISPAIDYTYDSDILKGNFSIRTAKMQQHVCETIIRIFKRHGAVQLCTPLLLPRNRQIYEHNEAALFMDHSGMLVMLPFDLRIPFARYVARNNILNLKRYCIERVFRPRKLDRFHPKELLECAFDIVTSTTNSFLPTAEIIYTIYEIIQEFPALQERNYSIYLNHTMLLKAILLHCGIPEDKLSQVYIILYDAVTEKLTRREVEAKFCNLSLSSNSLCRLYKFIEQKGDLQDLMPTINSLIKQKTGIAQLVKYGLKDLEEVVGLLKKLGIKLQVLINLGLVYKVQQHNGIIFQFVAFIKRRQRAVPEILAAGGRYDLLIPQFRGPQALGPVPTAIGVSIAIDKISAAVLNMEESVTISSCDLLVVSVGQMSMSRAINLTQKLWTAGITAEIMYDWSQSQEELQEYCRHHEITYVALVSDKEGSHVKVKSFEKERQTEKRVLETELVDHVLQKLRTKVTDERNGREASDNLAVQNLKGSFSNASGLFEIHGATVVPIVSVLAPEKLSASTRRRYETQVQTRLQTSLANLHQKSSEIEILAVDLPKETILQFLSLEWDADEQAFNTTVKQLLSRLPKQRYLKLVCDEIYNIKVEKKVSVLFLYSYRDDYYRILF
# Chain of UniProt Q9HAJ7 (Q9HAJ7 whole entry): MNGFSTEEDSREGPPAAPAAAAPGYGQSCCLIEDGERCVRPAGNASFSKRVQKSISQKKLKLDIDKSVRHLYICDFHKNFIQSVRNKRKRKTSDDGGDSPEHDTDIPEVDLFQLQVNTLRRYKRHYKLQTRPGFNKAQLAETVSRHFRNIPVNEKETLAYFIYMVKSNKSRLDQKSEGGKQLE
# Chain of UniProt Q96LT9 (Q96LT9 whole entry): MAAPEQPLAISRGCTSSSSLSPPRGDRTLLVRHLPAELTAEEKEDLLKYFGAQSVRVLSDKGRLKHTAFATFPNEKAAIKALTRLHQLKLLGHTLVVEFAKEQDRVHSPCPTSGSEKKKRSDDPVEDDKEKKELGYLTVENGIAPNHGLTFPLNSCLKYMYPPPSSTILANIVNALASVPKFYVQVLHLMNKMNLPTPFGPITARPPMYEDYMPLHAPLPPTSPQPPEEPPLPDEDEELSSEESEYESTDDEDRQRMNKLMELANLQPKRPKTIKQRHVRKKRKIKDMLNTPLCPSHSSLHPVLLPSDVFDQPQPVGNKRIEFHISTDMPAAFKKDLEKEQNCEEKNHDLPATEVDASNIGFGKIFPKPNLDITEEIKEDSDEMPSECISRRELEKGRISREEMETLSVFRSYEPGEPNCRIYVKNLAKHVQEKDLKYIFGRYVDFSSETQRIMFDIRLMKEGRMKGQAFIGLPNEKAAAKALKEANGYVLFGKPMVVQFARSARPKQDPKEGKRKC
Target,NP40-soluble protein abundance (concentration: 1mM),NP40-soluble protein abundance (concentration: 2mM),NP40-soluble protein abundance (concentration: 4mM),NP40-soluble protein abundance (concentration: 6mM),NP40-soluble protein abundance (concentration: 8mM),NP40-soluble protein abundance (concentration: 10mM)
UniProt Q9P035|H3BS72,1.1 ± 0.16,1.1 ± 0.11,1.1 ± 0.11,1.01 ± 0.091,1.1 ± 0.033,1.15 ± 0.083
VPS37B (UniProt Q9H9H4),0.992 ± 0.11,0.958 ± 0.12,0.967 ± 0.057,0.983 ± 0.12,0.946 ± 0.073,0.887 ± 0.13
UniProt Q8WX93|Q8WX93-3|Q8WX93-4|Q8WX93-5|Q8WX93-8,0.978 ± 0.024,0.966 ± 0.046,1.01 ± 0.026,0.97 ± 0.042,0.971 ± 0.044,0.986 ± 0.036
UniProt Q9NW64,1.05 ± 0.068,1.04 ± 0.041,1.07 ± 0.034,1.09 ± 0.05,1.1 ± 0.049,1.11 ± 0.019
UniProt Q9NNW7|Q9NNW7-2,1.01 ± 0.04,0.942 ± 0.011,0.983 ± 0.067,0.951 ± 0.02,0.949 ± 0.057,0.958 ± 0.1
UniProt Q92576|Q92576-2,1.05 ± 0.052,1.07 ± 0.056,1.12 ± 0.051,1.22 ± 0.11,1.2 ± 0.048,1.24 ± 0.073
UniProt Q9BZ23|Q9BZ23-3|Q9BZ23-4,0.958 ± 0.079,0.995 ± 0.08,0.937 ± 0.054,0.914 ± 0.05,0.882 ± 0.11,0.91 ± 0.05
ZNF48 (UniProt Q96MX3),1.11 ± 0.069,1.13 ± 0.034,1.21 ± 0.077,1.31 ± 0.15,1.34 ± 0.12,1.4 ± 0.12
FAM117A (UniProt Q9C073),1.04 ± 0.03,0.992 ± 0.02,0.999 ± 0.039,1.01 ± 0.025,0.972 ± 0.053,0.972 ± 0.024
MRPL17 (UniProt Q9NRX2),1.08 ± 0.13,0.934 ± 0.14,0.939 ± 0.14,0.916 ± 0.33,0.93 ± 0.21,0.822 ± 0.18
UniProt Q9NVX7-2|A0A075B6T4|Q9NVX7,1 ± 0.072,1.02 ± 0.066,1 ± 0.11,0.957 ± 0.095,1.05 ± 0.065,0.975 ± 0.036
UniProt Q96LT9|Q96LT9-2,1.31 ± 0.027,1.46 ± 0.034,1.75 ± 0.15,1.95 ± 0.12,1.78 ± 0.02,2.06 ± 0.096
SENP8 (UniProt Q96LD8),0.97 ± 0.057,0.942 ± 0.032,0.943 ± 0.014,0.922 ± 0.035,0.911 ± 0.024,0.932 ± 0.023
FUT8 (UniProt Q9BYC5),1 ± 0.035,0.987 ± 0.052,1.02 ± 0.025,0.9889 ± 0.0069,1.04 ± 0.045,1.01 ± 0.039
UniProt Q9HCM7,1.71 ± 0.25,1.84 ± 0.31,2.2 ± 0.52,2.13 ± 0.52,2.62 ± 0.69,2.78 ± 0.79
UniProt Q96T23|Q96T23-2,1.48 ± 0.043,1.62 ± 0.071,1.81 ± 0.041,2 ± 0.1,1.96 ± 0.039,2.13 ± 0.11
PNKP (UniProt Q96T60),1.04 ± 0.02,1.0346 ± 0.00031,1.03 ± 0.022,1.05 ± 0.023,1.11 ± 0.036,1.157 ± 0.011
UniProt Q9H0S4|Q9H0S4-2,1.18 ± 0.12,1.23 ± 0.072,1.44 ± 0.03,1.5 ± 0.09,1.79 ± 0.073,1.99 ± 0.11
DDX23 (UniProt Q9BUQ8),1.14 ± 0.052,1.23 ± 0.1,1.38 ± 0.13,1.52 ± 0.21,1.69 ± 0.17,1.81 ± 0.2
RPGR (UniProt Q92834),1.03 ± 0.099,1.08 ± 0.039,1.05 ± 0.036,1.07 ± 0.067,1.067 ± 0.0066,1.05 ± 0.013

Target,NP40-soluble protein abundance (concentration: 1mM),NP40-soluble protein abundance (concentration: 2mM),NP40-soluble protein abundance (concentration: 4mM),NP40-soluble protein abundance (concentration: 6mM),NP40-soluble protein abundance (concentration: 8mM),NP40-soluble protein abundance (concentration: 10mM)
GTF2H4 (UniProt Q92759),1.08 ± 0.072,1.04 ± 0.035,1.09 ± 0.059,0.975 ± 0.13,1.16 ± 0.069,1.12 ± 0.036
TBRG4 (UniProt Q969Z0),0.981 ± 0.047,0.957 ± 0.015,0.928 ± 0.026,0.962 ± 0.069,0.955 ± 0.022,0.948 ± 0.015
EIF2AK4 (UniProt Q9P2K8),1.04 ± 0.096,1.02 ± 0.078,1.02 ± 0.071,0.967 ± 0.073,1.03 ± 0.056,1.03 ± 0.082
TGS1 (UniProt Q96RS0),0.969 ± 0.087,0.995 ± 0.067,1.03 ± 0.035,1.05 ± 0.054,1.03 ± 0.069,1.1 ± 0.026
UniProt Q9NQW7-3,1.01 ± 0.044,0.994 ± 0.029,0.968 ± 0.044,0.976 ± 0.052,0.991 ± 0.043,0.966 ± 0.036
UniProt Q96P11-2,1.05 ± 0.039,1.05 ± 0.03,1.11 ± 0.058,1.09 ± 0.068,1.13 ± 0.083,1.18 ± 0.072
CCDC124 (UniProt Q96CT7),1.08 ± 0.15,1.14 ± 0.089,1.3 ± 0.2,1.56 ± 0.2,1.64 ± 0.1,1.96 ± 0.36
UniProt Q9BTL3,0.928 ± 0.13,0.882 ± 0.066,0.95 ± 0.059,1 ± 0.11,0.888 ± 0.028,0.869 ± 0.059
PAAF1 (UniProt Q9BRP4),1.02 ± 0.037,1.04 ± 0.02,1.01 ± 0.072,0.982 ± 0.02,0.977 ± 0.011,1.01 ± 0.023
UniProt Q9H6R4|Q9H6R4-4|A0A0A0MRW6|Q9H6R4-2,1.08 ± 0.049,1.03 ± 0.018,1.28 ± 0.027,1.31 ± 0.041,1.39 ± 0.15,1.72 ± 0.15
DHX33 (UniProt Q9H6R0),1.04 ± 0.059,1.1 ± 0.012,1.349 ± 0.0092,1.29 ± 0.089,1.44 ± 0.18,1.51 ± 0.2
UniProt Q9H974|Q9H974-4,1.03 ± 0.044,1 ± 0.035,1 ± 0.029,0.996 ± 0.044,1.02 ± 0.016,0.991 ± 0.025
UniProt Q9BXI6|Q9BXI6-2,0.935 ± 0.035,0.917 ± 0.032,0.927 ± 0.031,0.941 ± 0.038,0.895 ± 0.025,0.925 ± 0.045
UBAC1 (UniProt Q9BSL1),0.988 ± 0.025,1 ± 0.025,1.03 ± 0.033,1.04 ± 0.061,0.965 ± 0.034,0.98 ± 0.038
SRPK1 (UniProt Q96SB4),1.31 ± 0.091,1.39 ± 0.079,1.5 ± 0.099,1.63 ± 0.12,1.67 ± 0.083,1.74 ± 0.11
UniProt Q96B36|Q96B36-3,0.861 ± 0.098,0.826 ± 0.085,0.765 ± 0.029,0.826 ± 0.091,0.747 ± 0.071,0.693 ± 0.12
CDK5RAP3 (UniProt Q96JB5),0.997 ± 0.041,1.05 ± 0.066,1.08 ± 0.065,1.11 ± 0.068,1.12 ± 0.045,1.14 ± 0.099
NMNAT1 (UniProt Q9HAN9),1.33 ± 0.36,3.44 ± 2.5,3.91 ± 2.9,4.35 ± 3.5,3.99 ± 2.9,3.99 ± 3
UniProt Q9BTT6,0.931 ± 0.073,0.916 ± 0.081,0.945 ± 0.049,0.967 ± 0.092,0.961 ± 0.092,0.922 ± 0.045
DPCD (UniProt Q9BVM2),0.965 ± 0.024,1.02 ± 0.045,0.969 ± 0.01,0.933 ± 0.048,0.929 ± 0.069,1.01 ± 0.087

Target,NP40-soluble protein abundance (concentration: 1mM),NP40-soluble protein abundance (concentration: 2mM),NP40-soluble protein abundance (concentration: 4mM),NP40-soluble protein abundance (concentration: 6mM),NP40-soluble protein abundance (concentration: 8mM),NP40-soluble protein abundance (concentration: 10mM)
ELMO1 (UniProt Q92556),1.05 ± 0.05,1.04 ± 0.043,1.02 ± 0.036,1 ± 0.067,1.04 ± 0.038,1.05 ± 0.05
UniProt Q96JM3,1.02 ± 0.043,1.02 ± 0.042,1.03 ± 0.048,1.12 ± 0.037,1.1 ± 0.039,1.12 ± 0.025
TDP1 (UniProt Q9NUW8),1.02 ± 0.032,1.02 ± 0.046,0.983 ± 0.063,1 ± 0.069,0.985 ± 0.049,1.01 ± 0.062
DDX18 (UniProt Q9NVP1),1.21 ± 0.029,1.3 ± 0.024,1.503 ± 0.0076,1.74 ± 0.035,2.07 ± 0.024,2.36 ± 0.16
UniProt Q9HDC9,1.03 ± 0.13,1 ± 0.11,0.936 ± 0.039,0.903 ± 0.13,0.953 ± 0.06,0.953 ± 0.079
UniProt Q96NT0|B8ZZ99,0.832 ± 0.11,0.87 ± 0.12,0.886 ± 0.061,0.84 ± 0.16,0.863 ± 0.11,0.849 ± 0.16
BIRC6 (UniProt Q9NR09),1.05 ± 0.029,1.01 ± 0.058,0.992 ± 0.031,0.99 ± 0.12,0.999 ± 0.083,0.994 ± 0.088
UniProt Q96KB5|Q96KB5-2,1 ± 0.038,0.98 ± 0.051,0.964 ± 0.031,0.949 ± 0.083,0.958 ± 0.042,0.965 ± 0.039
UniProt Q9NYK6|Q9NYK6-3,1.09 ± 0.13,1.02 ± 0.026,1.04 ± 0.011,1.05 ± 0.089,0.99 ± 0.066,1.05 ± 0.026
SACS (UniProt Q9NZJ4),1.09 ± 0.08,1.04 ± 0.072,1.08 ± 0.056,0.991 ± 0.075,1.102 ± 0.01,1.05 ± 0.042
DSCC1 (UniProt Q9BVC3),1.04 ± 0.038,1.06 ± 0.011,1.03 ± 0.018,1.01 ± 0.021,1.077 ± 0.0062,1.05 ± 0.037
IARS2 (UniProt Q9NSE4),1.04 ± 0.08,1.02 ± 0.075,0.991 ± 0.069,0.977 ± 0.1,1.02 ± 0.056,0.98 ± 0.069
UniProt Q96II8|Q96II8-2|Q96II8-4,1.17 ± 0.11,1.21 ± 0.057,1.2 ± 0.035,1.22 ± 0.078,1.17 ± 0.068,1.21 ± 0.034
MRPL16 (UniProt Q9NX20),1.17 ± 0.12,1.08 ± 0.11,1.06 ± 0.16,1.11 ± 0.38,1.08 ± 0.18,0.981 ± 0.14
SAP30L (UniProt Q9HAJ7),1.0942 ± 0.00039,1.12 ± 0.069,1.13 ± 0.092,1.185 ± 0.0041,1.11 ± 0.13,1.07 ± 0.082
UniProt Q96QF0|Q96QF0-2,0.996 ± 0.032,0.946 ± 0.021,1.03 ± 0.034,1.001 ± 0.0051,0.994 ± 0.062,0.979 ± 0.078
UniProt Q969U7|Q969U7-2,1.02 ± 0.072,1.01 ± 0.012,0.965 ± 0.055,0.983 ± 0.029,0.978 ± 0.072,0.986 ± 0.081
WDR41 (UniProt Q9HAD4),1.03 ± 0.026,0.994 ± 0.08,1.08 ± 0.062,1 ± 0.033,1 ± 0.065,1.01 ± 0.043
ARMC1 (UniProt Q9NVT9),0.913 ± 0.046,0.946 ± 0.018,0.876 ± 0.024,0.866 ± 0.063,0.881 ± 0.035,0.908 ± 0.029
UniProt Q9BWW4|Q9BWW4-2|Q9BWW4-3,1.05 ± 0.11,0.958 ± 0.12,0.933 ± 0.12,0.999 ± 0.12,0.956 ± 0.056,0.906 ± 0.1
